Assay results taken from PubChem BioAssay (EPA / NIEHS).
Calls of active or inactive are those of the source. Rule for the calls: active = hit-call score of the fitted dose curve at least 0.9, where 1 is the maximum; inactive = score below 0.9.

What was measured:
Conditions in all cases: mRNA level, 48 h; actives raise or lower the signal
[1] = read-out: Bcl-2 (BAX) gene, BAX (gene 581); assay: LTEA_HepaRG_BAX: Life Technologies and Expression Analysis (LTEA) Assay for Bcl-2 (BAX) gene using HepaRG (AID 2283470)
Procedure, shortened: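 Human HepaRG cells treated in duplicate for 48 h across eight concentrations (max 100 uM, 0.5% DMSO); BAX expression measured by qRT-PCR.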

[2] = read-out: adenosine kinase (ADK) gene, ADK (gene 132); assay: LTEA_HepaRG_ADK: Life Technologies and Expression Analysis (LTEA) Assay for adenosine kinase (ADK) gene using HepaRG (AID 2283471)
Procedure, shortened: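 Read-out is ADK transcript level measured by qRT-PCR and normalised to three housekeeping genes. Cells are human HepaRG, dosed for 48 h at up to 100 uM in 0.5% DMSO. Gain or loss of signal is fitted against DMSO controls.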

[3] = read-out: Alpha-fetoprotein (AFP) gene, AFP (gene 174); assay: LTEA_HepaRG_AFP: Life Technologies and Expression Analysis (LTEA) Assay for Alpha-fetoprotein (AFP) gene using HepaRG (AID 2283472)
Procedure, shortened: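 Measures AFP mRNA change in HepaRG after 48 h chemical exposure (8 half-log concentrations, highest 100 uM, 0.5% DMSO). Fold change relative to DMSO, fitted in both directions.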

BCL2L11 (gene 10018) = assay: LTEA_HepaRG_BCL2L11: Life Technologies and Expression Analysis (LTEA) Assay for Bcl-2 (BCL2L11) gene using HepaRG (AID 2283473)
Procedure, shortened: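 Differentiated human HepaRG cells were exposed 48 h in serum-free induction medium to eight half-log concentrations up to 100 uM in 0.5% DMSO, in duplicate. BCL2L11 mRNA was quantified by TaqMan qRT-PCR, normalized to ACTB, GAPDH and POLR2A; induction or repression fitted versus DMSO.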

[4] = read-out: Apolipoprotein A-V (APOA5) gene, APOA5 (gene 116519); assay: LTEA_HepaRG_APOA5: Life Technologies and Expression Analysis (LTEA) Assay for Apolipoprotein A-V (APOA5) gene using HepaRG (AID 2283474)
Procedure, shortened: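 Differentiated HepaRG cells in serum-free induction medium, exposed 48 h in duplicate to eight half-log concentrations topping at 100 uM (0.5% DMSO). APOA5 mRNA by Fluidigm TaqMan qRT-PCR, normalized to ACTB, GAPDH and POLR2A; bidirectional fit versus DMSO.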

[5] = read-out: Bcl-2 (BID) gene, BID (gene 637); assay: LTEA_HepaRG_BID: Life Technologies and Expression Analysis (LTEA) Assay for Bcl-2 (BID) gene using HepaRG (AID 2283476)
Procedure, shortened: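 Assay used HepaRG hepatic cells treated 48 h in serum-free medium with half-log dilutions from 100 uM. Endpoint: BID mRNA, qRT-PCR, normalized to ACTB/GAPDH/POLR2A.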

[6] = read-out: Cytochrome P450 (CYP24A1), CYP24A1 (gene 1591); assay: LTEA_HepaRG_CYP24A1: Life Technologies and Expression Analysis (LTEA) Assay for Cytochrome P450 (CYP24A1) using HepaRG (AID 2283478)
Procedure, shortened: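 HepaRG cells plated 48 h, then exposed in duplicate in serum-free induction medium for 48 h to 8-point half-log series from 100 uM in 0.5% DMSO. CYP24A1 mRNA by Fluidigm qRT-PCR, normalized to ACTB, GAPDH, POLR2A; bidirectional fit versus DMSO.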

[7] = read-out: Cytochrome P450 (CYP1A2), CYP1A2 (gene 1544); assay: LTEA_HepaRG_CYP1A2: Life Technologies and Expression Analysis (LTEA) Assay for Cytochrome P450 (CYP1A2) using HepaRG (AID 2283479)
Procedure, shortened: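 Differentiated human HepaRG cells in serum-free induction medium exposed 48 hours in duplicate to 8 half-log concentrations from 100 uM, 0.5% DMSO. CYP1A2 mRNA quantified by qRT-PCR, normalized to ACTB, GAPDH and POLR2A; bidirectional fitting versus DMSO.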

[8] = read-out: cysteine-aspartic acid protease (CASP8), CASP8 (gene 841); assay: LTEA_HepaRG_CASP8: Life Technologies and Expression Analysis (LTEA) Assay for cysteine-aspartic acid protease (CASP8) using HepaRG (AID 2283480)
Procedure, shortened: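 qRT-PCR readout of CASP8 mRNA, normalized to three housekeeping genes, after 48 h chemical exposure of HepaRG cells; 8-point half-log series, top 100 uM, 0.5% DMSO vehicle. Bidirectional curve fitting against DMSO baseline.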

[9] = read-out: Cytochrome P450 (CYP2B6), CYP2B6 (gene 1555); assay: LTEA_HepaRG_CYP2B6: Life Technologies and Expression Analysis (LTEA) Assay for Cytochrome P450 (CYP2B6) using HepaRG (AID 2283481)
Procedure, shortened: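 Differentiated human HepaRG cells in serum-free induction medium, dosed in duplicate for 48 h over 8 half-log concentrations topping at 100 uM (0.5% DMSO). CYP2B6 mRNA measured by TaqMan qRT-PCR, normalized to ACTB, GAPDH, POLR2A; bidirectional fit versus DMSO.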

[10] = read-out: Cytochrome P450 2C19 (Homo sapiens) (UniProt P33261); assay: LTEA_HepaRG_CYP2C19: Life Technologies and Expression Analysis (LTEA) Assay for CYP2C19 using HepaRG (AID 2283482)
Procedure, shortened: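 Differentiated HepaRG cells in serum-free induction medium exposed 48 h in duplicate, 8 concentrations from 100 uM by half-log steps in 0.5% DMSO. CYP2C19 mRNA measured by TaqMan qRT-PCR, normalized to ACTB, GAPDH, POLR2A. Bidirectional fit versus DMSO.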

CYP2C8 (gene 1558) = assay: LTEA_HepaRG_CYP2C8: Life Technologies and Expression Analysis (LTEA) Assay for CYP2C8 using HepaRG (AID 2283483)
Procedure, shortened: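 HepaRG (human liver line), 48 h chemical exposure, 8-pt half-log series from 100 uM, 0.5% DMSO vehicle. Readout: CYP2C8 transcript by qRT-PCR, housekeeping-normalized. Bidirectional fit vs DMSO baseline.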

CYP2E1 (gene 1571) = assay: LTEA_HepaRG_CYP2E1: Life Technologies and Expression Analysis (LTEA) Assay for CYP2E1 using HepaRG (AID 2283485)
Procedure, shortened: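 Assay uses 48 h exposure of HepaRG hepatic cells, eight concentrations to 100 uM. Expression of CYP2E1 is quantified by TaqMan qRT-PCR with ACTB, GAPDH and POLR2A normalization; curves fitted in both directions relative to vehicle.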

CYP4A11 (gene 1579) = assay: LTEA_HepaRG_CYP4A11: Life Technologies and Expression Analysis (LTEA) Assay for CYP4A11 using HepaRG (AID 2283486)
Procedure, shortened: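 Differentiated HepaRG cells, 48 h after plating, exposed in duplicate for 48 h to 8 half-log concentrations up to 100 uM in 0.5% DMSO in serum-free induction medium. CYP4A11 mRNA measured by TaqMan qRT-PCR, normalized to ACTB, GAPDH and POLR2A.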

[11] = read-out: Cytochrome P450 3A4 (Homo sapiens) (UniProt P08684); assay: LTEA_HepaRG_CYP3A4: Life Technologies and Expression Analysis (LTEA) Assay for CYP3A4 using HepaRG (AID 2283487)
Procedure, shortened: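 HepaRG, 48 h exposure, 8-pt CRC from 100 uM (half-log), 0.5% DMSO, duplicates; serum-free induction medium. Readout: CYP3A4 mRNA, qRT-PCR, ACTB/GAPDH/POLR2A normalization. Bidirectional fit vs DMSO.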

[12] = read-out: DNA damage-inducible transcript 3 (DDIT3), DDIT3 (gene 1649); assay: LTEA_HepaRG_DDIT3: Life Technologies and Expression Analysis (LTEA) Assay for DNA damage-inducible transcript 3 (DDIT3) using HepaRG (AID 2283488)
Procedure, shortened: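 Eight-point concentration-response (100 uM highest, half-log dilutions) in HepaRG, 48 h, duplicate wells. Endpoint: qRT-PCR mRNA, normalized (ACTB, GAPDH, POLR2A), bidirectional fitting with DMSO as baseline.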

[13] = read-out: Pro-epidermal growth factor (Homo sapiens) (UniProt P01133); assay: LTEA_HepaRG_EGF: Life Technologies and Expression Analysis (LTEA) Assay for Epidermal growth factor (EGF) using HepaRG (AID 2283489)
Procedure, shortened: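 HepaRG cells (~100,000/well, 48 h pre-culture) exposed in duplicate for 48 h in serum-free induction medium to 8 half-log concentrations up to 100 uM in 0.5% DMSO. EGF mRNA by qRT-PCR, normalized to ACTB/GAPDH/POLR2A; bidirectional fit versus DMSO.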

[14] = read-out: Early growth response protein 1 (EGR1) transcription factor, EGR1 (gene 1958); assay: LTEA_HepaRG_EGR1: Life Technologies and Expression Analysis (LTEA) Assay for Early growth response protein 1 (EGR1) transcription factor using HepaRG (AID 2283490)
Procedure, shortened: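 HepaRG, 48 h exposure, 8-pt half-log series from 100 uM, 0.5% DMSO vehicle; EGR1 transcript by TaqMan qRT-PCR (Fluidigm array), housekeeping-normalized; bidirectional fit relative to DMSO baseline.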

[15] = read-out: Ezrin (EZR), EZR (gene 7430); assay: LTEA_HepaRG_EZR: Life Technologies and Expression Analysis (LTEA) Assay for Ezrin (EZR) using HepaRG (AID 2283491)
Procedure, shortened: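 Read-out is EZR transcript level by qRT-PCR, normalized to three housekeeping genes and fitted bidirectionally against the DMSO control. Human HepaRG cells received test chemicals for 48 h at eight half-log concentrations up to 100 uM in 0.5% DMSO.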

[16] = read-out: Cytochrome P450 3A7 (Homo sapiens) (UniProt P24462); assay: LTEA_HepaRG_CYP3A7: Life Technologies and Expression Analysis (LTEA) Assay for CYP3A7 using HepaRG (AID 2283492)
Procedure, shortened: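 Differentiated HepaRG cells in serum-free induction medium exposed 48 h in duplicate to 8-point half-log series from 100 uM top in 0.5% DMSO. CYP3A7 mRNA by qRT-PCR, normalized to ACTB/GAPDH/POLR2A, bidirectional fit versus DMSO.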

Cytochrome P450 2C19 (Homo sapiens), sequence (P33261 whole entry, looked up): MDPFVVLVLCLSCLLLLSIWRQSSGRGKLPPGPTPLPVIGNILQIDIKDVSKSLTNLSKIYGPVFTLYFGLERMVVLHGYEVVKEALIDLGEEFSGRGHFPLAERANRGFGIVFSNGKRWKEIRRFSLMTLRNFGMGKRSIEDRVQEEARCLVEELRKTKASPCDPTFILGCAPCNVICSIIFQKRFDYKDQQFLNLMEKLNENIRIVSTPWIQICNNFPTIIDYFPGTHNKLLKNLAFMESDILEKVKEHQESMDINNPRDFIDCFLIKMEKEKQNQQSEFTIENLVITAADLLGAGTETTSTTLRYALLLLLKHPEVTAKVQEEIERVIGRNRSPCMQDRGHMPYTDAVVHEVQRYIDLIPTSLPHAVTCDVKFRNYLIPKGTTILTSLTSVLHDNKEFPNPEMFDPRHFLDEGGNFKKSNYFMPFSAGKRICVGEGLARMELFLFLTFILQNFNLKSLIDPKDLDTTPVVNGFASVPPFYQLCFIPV
Cytochrome P450 3A7 (Homo sapiens), sequence (P24462 whole entry, looked up): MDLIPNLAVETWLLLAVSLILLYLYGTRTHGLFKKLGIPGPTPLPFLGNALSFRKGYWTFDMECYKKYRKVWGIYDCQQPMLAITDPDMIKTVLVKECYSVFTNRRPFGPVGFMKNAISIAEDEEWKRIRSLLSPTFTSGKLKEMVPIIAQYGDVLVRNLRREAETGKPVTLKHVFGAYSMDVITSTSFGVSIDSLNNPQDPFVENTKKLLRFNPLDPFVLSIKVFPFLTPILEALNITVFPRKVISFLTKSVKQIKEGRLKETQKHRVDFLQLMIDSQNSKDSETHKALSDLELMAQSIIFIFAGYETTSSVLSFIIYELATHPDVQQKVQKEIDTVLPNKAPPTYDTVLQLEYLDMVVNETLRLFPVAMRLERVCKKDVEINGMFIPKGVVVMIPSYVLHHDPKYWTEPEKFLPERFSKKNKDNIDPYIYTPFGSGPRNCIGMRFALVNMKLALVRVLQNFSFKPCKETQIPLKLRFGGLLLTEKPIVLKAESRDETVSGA
Cytochrome P450 3A4 (Homo sapiens), sequence (P08684 whole entry, looked up): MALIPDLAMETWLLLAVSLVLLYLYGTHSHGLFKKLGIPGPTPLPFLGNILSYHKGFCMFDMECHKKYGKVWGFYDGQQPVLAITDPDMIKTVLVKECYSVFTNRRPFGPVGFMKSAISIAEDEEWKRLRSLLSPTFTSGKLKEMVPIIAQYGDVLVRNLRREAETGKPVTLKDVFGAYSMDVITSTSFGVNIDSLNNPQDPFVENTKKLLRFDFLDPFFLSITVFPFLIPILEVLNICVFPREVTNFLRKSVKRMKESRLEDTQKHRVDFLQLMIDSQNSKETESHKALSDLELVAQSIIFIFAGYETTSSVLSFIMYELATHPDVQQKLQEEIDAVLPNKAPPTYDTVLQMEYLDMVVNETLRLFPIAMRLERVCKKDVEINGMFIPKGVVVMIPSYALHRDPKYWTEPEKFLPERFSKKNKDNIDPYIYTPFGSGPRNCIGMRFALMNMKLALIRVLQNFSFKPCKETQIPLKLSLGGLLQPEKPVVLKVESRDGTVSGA

Q: Which outcome [1] does the source give for `CC12CC1(C)C(=O)N(c1cc(Cl)cc(Cl)c1)C2=O` (centres undefined) here?
A: Its outcome is “inactive”.

Q: And the outcome [2]?
A: Its outcome is “inactive”.

Q: And the AC50 [3]?
A: Its AC50 is 25.8 µM (active).

Q: And the outcome (BCL2L11 (gene 10018))?
A: Its outcome is “inactive”.

Q: And the outcome [4]?
A: The outcome was “inactive”.

Q: And the outcome [5]?
A: Its outcome is “inactive”.

Q: And the outcome [6]?
A: Its outcome is “inactive”.

Q: And the AC50 [7]?
A: The AC50 was 3.26 µM (active).

Q: What about the outcome [8] of the same compound?
A: The outcome was “inactive”.

Q: And the AC50 [9]?
A: The AC50 was 4.53 µM (active).

Q: What about the AC50 [10] of the same compound?
A: Its AC50 is 8.3 µM (active).

Q: And the outcome (CYP2C8 (gene 1558))?
A: Its outcome is “inactive”.

Q: And the AC50 (CYP2E1 (gene 1571))?
A: The AC50 was 16.6 µM (active).

Q: And the AC50 (CYP4A11 (gene 1579))?
A: Its AC50 is 9.13 µM (active).

Q: What about the AC50 [11] of the same compound?
A: Its AC50 is 5.34 µM (active).

Q: What about the outcome [12] of the same compound?
A: Its outcome is “inactive”.

Q: And the outcome [13]?
A: Its outcome is “inactive”.

Q: And the outcome [14]?
A: The outcome was “inactive”.

Q: What about the outcome [15] of the same compound?
A: Its outcome is “inactive”.

Q: What about the outcome [16] of the same compound?
A: Its outcome is “inactive”.

Q: What does the source list for `C=C(C)C(=O)[O][Sn]([CH2]CCC)([CH2]CCC)[CH2]CCC`?
A: AC50 [1]: 92.1 µM (active); outcome [2]: inactive; AC50 [3]: 2.17 µM (active); AC50 (BCL2L11 (gene 10018)): 88.3 µM (active); AC50 [4]: 2.92 µM (active); AC50 [5]: 1.58 µM (active); outcome [6]: inactive; AC50 [7]: 0.471 µM (active); outcome [8]: inactive; AC50 [9]: 2.33 µM (active); AC50 [10]: 2.64 µM (active); AC50 (CYP2C8 (gene 1558)): 2.38 µM (active); outcome (CYP2E1 (gene 1571)): inactive; AC50 (CYP4A11 (gene 1579)): 1.49 µM (active); AC50 [11]: 2.52 µM (active); AC50 [12]: 92.4 µM (active); outcome [14]: inactive; AC50 [15]: 93.5 µM (active); AC50 [16]: 2.71 µM (active)

Q: With `ClCC(Cl)CCl` as the compound, how does the AC50 [1] read?
A: Its AC50 is 9.92 µM (active).

Q: What about the outcome [2] of the same compound?
A: The outcome was “inactive”.

Q: And the outcome [3]?
A: The outcome was “inactive”.

Q: And the outcome (BCL2L11 (gene 10018))?
A: Its outcome is “inactive”.

Q: And the AC50 [4]?
A: Its AC50 is 77.6 µM (active).

Q: And the AC50 [5]?
A: The AC50 was 84.3 µM (active).

Q: What about the outcome [6] of the same compound?
A: Its outcome is “inactive”.

Q: What about the outcome [7] of the same compound?
A: Its outcome is “inactive”.

Q: And the outcome [8]?
A: The outcome was “inactive”.

Q: And the AC50 [9]?
A: The AC50 was 17.7 µM (active).

Q: What about the outcome [10] of the same compound?
A: Its outcome is “inactive”.

Q: What about the outcome (CYP2C8 (gene 1558)) of the same compound?
A: Its outcome is “inactive”.

Q: What about the outcome (CYP2E1 (gene 1571)) of the same compound?
A: Its outcome is “inactive”.

Q: What about the outcome (CYP4A11 (gene 1579)) of the same compound?
A: Its outcome is “inactive”.

Q: What about the outcome [11] of the same compound?
A: The outcome was “inactive”.

Q: And the outcome [12]?
A: Its outcome is “inactive”.

Q: What about the outcome [13] of the same compound?
A: Its outcome is “inactive”.

Q: What about the outcome [14] of the same compound?
A: The outcome was “inactive”.

Q: What about the outcome [15] of the same compound?
A: The outcome was “inactive”.

Q: And the outcome [16]?
A: The outcome was “inactive”.
